The results in this text go back to PubChem BioAssay (EPA / NIEHS).

Active and inactive are the calls of the source. The calls were made as follows: active = hit-call score of the fitted dose curve at least 0.9, where 1 is the maximum; inactive = score below 0.9.

Read-out in the experiment: TIMP metallopeptidase inhibitor 1 (TIMP1), TIMP1 (gene 7076)
Nature of the experiment: BSK_MyoF_TIMP1: BioMAP Diversity Plus: MyoF Assay for TIMP metallopeptidase inhibitor 1 (TIMP1) Biomarker Activity (AID 2284269). To be noted: primary human lung fibroblasts. How it is done:
BSK_MyoF is a cell-based, multiplexed-readout assay that uses lung fibroblasts, […], with measurements taken at 24 hours after chemical dosing in a microplate: 96-well plate.BSK_MyoF_TIMP1 is an assay component measured in the BSK_MyoF assay. It measures TIMP-1 antibody related to regulation of gene expression using ELISA technology.Data from the assay component BSK_MyoF_TIMP1 was analyzed at the endpoint, BSK_MyoF_TIMP1, in the positive analysis fitting direction relative to DMSO as the negative control and baseline of activity. Using a type of binding reporter, gain or loss-of-signal activity can be used to understand protein changes. To generalize the intended target to other relatable targets, this assay endpoint is annotated to the 'protease' intended target family, where the subfamily is 'matrix metalloproteinase'.
The levels of cell surface (or secreted, indicated by the prefix "s") biomarker endpoints were measured by ELISA. Overt cytotoxicity to cells in confluent adherent cultures (all systems other than the BT system) was assessed by measuring total protein levels using sulforhodamine B (SRB) staining in parallel cultures at the time of biomarker measurements, indicated as SRB endpoints. For proliferation assays for adherent cell types, individual cell types are cultured at sub-confluence and relative cell numbers quantified by SRB staining at time points optimized for each system (48 h: 3C and CASM3C systems; 72 h: BT and HDF3CGF systems; 96 h: SAg system). SRB was performed by staining cells with 0.1% SRB after fixation with 10% TCA and reading wells at 560 nm.Viability and proliferation of PBMC (T cells) was quantified by Alamar Blue reduction for the SAg and BT systems. For PBMC viability (referred to as PBMC Cytotoxicity within the assay endpoint names), cells were plated (75,000/well in a 96-well plate) and then chemical samples added for 1 h before addition of activators, SEB and TSST-1 (20 ng/mL final concentration each). Cells were incubated for 90 h. Then, Alamar Blue (20 uL/well) (Invitrogen, Cat DAL1100) was added for 6 h, and the plates were read with a fluorescence microplate reader at 546/580 nm (excitation/emission). For PBMC proliferation, cells were plated and activated as above but incubated for only 16 h prior to addition of Alamar Blue. Plates were read after 6 h.
Turning to `C=C(C)C(=O)OCCOCCOCCOC(=O)C(=C)C`, the result was inactive.

What is called AC50 is the midpoint of the concentration-response curve, whichever way the signal moves. For `COc1ccc(OC)c(N=Nc2c(O)ccc3ccccc23)c1`, the AC50 is 3.12 µM (active).

For the compound `O=C1OC2(c3ccccc31)c1ccc(O)c(Br)c1Oc1c2ccc(O)c1Br`, the outcome was inactive.

Turning to `CCN(CC)C(=O)N(CC)CC`, the result was inactive.

`CC(C)(C)CC(C)(C)c1ccc(OCCOCC[N+](C)(C)Cc2ccccc2)cc1`: the AC50 is 5 µM (active).

As to `COc1cc(Cl)c(OC)cc1N`, the result was inactive.

With `CCCCCC(C=O)=Cc1ccccc1`, the result was inactive.

For the compound `C=C(C)[C@H]1CC=C(C)C(=O)C1`, the result was inactive.

Consider `c1ccc(Oc2ccccc2)cc1`, for which the outcome was inactive.

On to `CC1(C)C2=CCCC(C)(C)[C@]23CC[C@H]1C3`, for which the outcome was inactive.

Consider `CCC(C)c1cc([N+](=O)[O-])cc([N+](=O)[O-])c1OC(=O)OC(C)C` (stereo not drawn), for which the AC50 was 13.6 µM (active).

Consider `IC(I)I`, for which the result was inactive.

In the case of `Cc1cc(CCC(=O)OCCOCCOCCOC(=O)CCc2cc(C)c(O)c(C(C)(C)C)c2)cc(C(C)(C)C)c1O`, the result was inactive.

For the compound `CC(=O)Nc1ccc(C(=O)CCl)cc1`, the AC50 was 34.5 µM (active).

`CC(C)(N=C=O)c1cccc(C(C)(C)N=C=O)c1`: the outcome was inactive.

For `CCCCCCCCCCCCCCCC(=O)OC/C=C(C)/C=C/C=C(C)/C=C/C1=C(C)CCCC1(C)C`, the result was inactive.

For `CCCCOC(=O)CCCCCCCC(=O)OCCCC`, the outcome was inactive.

In the case of `CC(C=O)Cc1ccc(C(C)(C)C)cc1` (stereo not drawn), the result was inactive.

For `COc1ccc(CCN2CCC(Nc3nc4ccccc4n3Cc3ccc(F)cc3)CC2)cc1`, the result was inactive.

On to `CS(=O)(=O)c1ccc(C2=C(c3ccccc3)C(=O)OC2)cc1`, for which the outcome was inactive.

Regarding `C=C(C)C(=O)OCCOCCOCCOCCOC(=O)C(=C)C`, the outcome was inactive.

Take `C1=CC2C3C=CC(C3)C2C1` (stereo not drawn): the result was inactive.

As to `CC(=O)C1(C)CC2=C(CCCC2(C)C)CC1C` (stereo not drawn), the AC50 was 20 µM (active).

Consider `Clc1cc(Cl)c(-c2c(Cl)c(Cl)cc(Cl)c2Cl)cc1Cl`, for which the outcome was inactive.

Regarding `CSCCC=O`, the outcome was inactive.

`Oc1c(Cl)cc(Cl)c(Cl)c1Cc1c(O)c(Cl)cc(Cl)c1Cl`: the AC50 is 1.07 µM (active).

As for `CN(c1nccc(=O)[nH]1)C1CCN(c2nc3ccccc3n2Cc2ccc(F)cc2)CC1`, the result was inactive.

Turning to `CCCCN(CCCC)C(=O)N(CCCC)CCCC`, the AC50 was 9.42 µM (active).

For `O=C1OC[C@H](Cc2cccc(O)c2)[C@H]1Cc1cccc(O)c1`, the result was inactive.

Consider `CC(=O)c1c(C)c([N+](=O)[O-])c(C(C)(C)C)c([N+](=O)[O-])c1C`, for which the outcome was inactive.

Take `c1ccc(CCc2ccccc2)cc1`: the AC50 is 30.2 µM (active).

Consider `C[C@@H]1CCN(C(=O)[C@H](CCCN=C(N)N)NS(=O)(=O)c2cccc3c2NC[C@H](C)C3)[C@@H](C(=O)O)C1`, for which the result was inactive.

On to `O=C1c2ccccc2C(=O)c2c(O)ccc(O)c21`, for which the result was inactive.

In the case of `C=C(C)C(=O)OCC(CC)(COC(=O)C(=C)C)COC(=O)C(=C)C`, the AC50 was 32.3 µM (active).

For `c1ccc2cc(Nc3ccc(Nc4ccc5ccccc5c4)cc3)ccc2c1`, the outcome was inactive.

On to `CN(C)C(=O)Nc1ccc(Oc2ccc(Cl)cc2)cc1`, for which the outcome was inactive.

Take `CC=Cc1ccc(OCC)c(O)c1`: the result was inactive.

In the case of `CN(C)C(=S)SC(=S)N(C)C`, the outcome was inactive.
